Screening data deposited in PubChem BioAssay by NMMLSC.
RGS7-Gao reg: RGS7-Galphao binding modulators, primary screen, biochemical, multiplexed bead flow cytometry; Guanine nucleotide-binding protein G(o) subunit alpha (Homo sapiens), P09471; actives lie on both sides; binding response (% of control), % at 10 µM; hit rate 0.35% among 220,000; AID 1439, 2008; in the data active = binding response below about 49% or above about 150%; inconclusive = no clear call, values can overlap the other calls; inactive = in between;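 also: fluorescent Galphao held in activated GDP-AlF4 state binding bead-coupled RGS7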
RGS8-Gao: RGS8-Galphao binding modulators, primary screen, biochemical, multiplexed bead flow cytometry | response (percent of control binding), % at 10 µM | Guanine nucleotide-binding protein G(o) subunit alpha (Homo sapiens), P09471 | actives lie on both sides | hit rate 0.34% among 220,000; in the data active = response below about 60% or above about 140%; inactive = in between;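 also: Galphao activated as the GDP aluminium fluoride complex binding bead-coupled RGS8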
RGS4-Gao reg: modulators of RGS4 binding to Galphao, primary screen, biochemical, multiplexed bead flow cytometry | actives lie on both sides | binding response (% of control), % at 10 µM | AID 1415, 2008 | Guanine nucleotide-binding protein G(o) subunit alpha (Homo sapiens), P09471 | hit rate 0.33% among 220,000; in the data active = binding response below about 49% or above about 150%; inactive = in between;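 also: fluorescent Galphao activated with aluminum fluoride binding bead-coupled RGS4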
Avidin fluor: green autofluorescence of compounds with avidin beads – biophysical, 488/530 nm, flow cytometry, artefact control, profiling panel; compound fluorescence 488/530 nm; stronger effect = higher value; fluorescence (KMESF) at 10 µM; hit rate 0.38% among 220,000; AID 1775, 2009; in the data active = fluorescence above about 47
RGS16-Gao: modulators of RGS16 binding to Galphao, primary screen, biochemical, human proteins, multiplexed bead flow cytometry. Regulator of G-protein signaling 16 (Homo sapiens) + Guanine nucleotide-binding protein …. binding response (% of control), % at 10 µM. AID 1441, 2008. hit rate 0.38% among 220,000. bead-based flow cytometry RGS16-Galphao binding, fluorescence; actives lie on both sides;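 also: Galphao activated by GDP with aluminum fluoride before binding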
GSH fluor: compound fluorescence on glutathione beads, profiling panel, artefact control, biophysical, 488/530 nm, flow cytometry; fluorescence (KMESF) at 10 µM; GSH beads flow cytometry, compound fluorescence 488/530 nm; stronger effect = higher value; hit rate 0.25% among 190,000; AID 1776, 2009; in the data active = fluorescence above about 89;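 also: glutathione beads carrying GST-tagged Bcl family fusion proteins plus one bare bead set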
RGS4-Gao HTS: modulators of RGS–Galpha-o binding, primary screen, biochemical, multiplexed beads, flow cytometry, RGS4/7/8/16/19 | shares compounds with RGS16-Gao | multiplexed bead flow cytometry | RGS4–Galpha-o binding response, % at 10 µM | hit rate 99% among 1,600;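 also: fluorescently labeled Galpha-o bound to GDP with aluminium fluoride binding biotinylated RGS beads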
Biotin-avidin: disruption of biotin probe capture by avidin, counter-screen for RGS protein interaction modulators, biochemical, flow cytometry, bead-based | AID 1783, 2009 | 1,700 tested, under 10 active | inhibition, % at 10 µM | streptavidin beads, fluorescein-biotin binding | shares compounds with RGS16-Gao;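 active = inhibition above 50%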;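 also: median green fluorescence of gated singlet beads compared with DMSO control wells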
RGS8-Gao single: RGS8-Galphao binding modulators, confirmation, biochemical, multiplexed bead flow cytometry, single concentration; shares compounds with RGS16-Gao; bead-based flow cytometry RGS8-Galphao binding, fluorescence; actives lie on both sides; binding response (% of control), % at 10 µM; hit rate 3% among 1,700; in the data active = binding response below about 72% or above about 130%; inactive = in between;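 also: Galphao activated as GDP AlF4 complex before binding bead RGS8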
RGS7-Gao confirm: RGS7-Galphao binding modulators, confirmation, biochemical, multiplexed bead flow cytometry, single concentration | shares compounds with RGS16-Gao | bead-based flow cytometry RGS7-Galphao binding; actives lie on both sides | response (percent of control binding), % at 10 µM | hit rate 7.8% among 1,700 | AID 1837, 2009; in the data active = response below about 75% or above about 130%; inactive = in between;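 also: fluorescent Galphao activated with GDP and aluminum fluoride binding bead-coupled RGS7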
RGS16-Gao single: modulators of RGS16-Galphao protein binding, confirmation, biochemical, single concentration, multiplexed bead flow cytometry; shares compounds with RGS16-Gao; bead-based flow cytometry; actives lie on both sides; response (% of control binding), % at 10 µM; hit rate 4% among 1,700; AID 1838, 2009; in the data active = response below about 74% or above about 130%; inactive = in between;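 also: Galphao activated as the GDP aluminium fluoride complex binding bead-coupled RGS16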
RGS4-Gao confirm: modulators of RGS4-Galphao protein binding, confirmation, biochemical, single concentration, multiplexed bead flow cytometry | shares compounds with RGS16-Gao | actives lie on both sides | binding response (% of control), % at 10 µM | hit rate 4% among 1,700 | AID 1840, 2009; in the data active = binding response below about 74% or above about 130%; inactive = in between
RGS19-Gao single: regulators of RGS19-Galphao binding, confirmation, biochemical, single point, multiplexed bead flow cytometry. shares compounds with RGS16-Gao. bead-based flow cytometry RGS19-Galphao binding; actives lie on both sides. response (percent of control binding), % at 10 µM. hit rate 5% among 1,700. AID 1841, 2009; in the data active = response below about 50% or above about 160%; inactive = in between
A number is an active result; [ ] = remark or other dose. Sampled rows, rich in hits. Any-hit rate of the full collection: about 1.2%. Unless noted, no rule for the calls is given here.

COc1ccc(N2CCN(C(=O)c3cccn4c(=O)c5ccccc5nc34)CC2)cc1 was read as RGS7-Gao reg inactive, RGS8-Gao inactive, RGS4-Gao reg inactive, Avidin fluor inactive, RGS16-Gao inactive and GSH fluor inactive.
CC(C)=NOc1nc(N(C)C)nc(N(C)C)n1 was read as RGS7-Gao reg inactive, RGS8-Gao inactive, RGS4-Gao reg inactive, Avidin fluor inactive, RGS16-Gao 208[activator], GSH fluor inactive, RGS4-Gao HTS 108, Biotin-avidin inactive, RGS8-Gao single inactive, RGS7-Gao confirm inactive, RGS16-Gao single inactive, RGS4-Gao confirm inactive and RGS19-Gao single inactive.
`O=C1CCCc2ccccc2N1Cc1cccc(F)c1` gave RGS7-Gao reg inactive, RGS8-Gao inactive, RGS4-Gao reg inactive, Avidin fluor inactive, RGS16-Gao inactive and GSH fluor inactive.
COc1ccc2[nH]c(=O)c(CN(C(=O)c3cccnc3)c3ccccc3C)cc2c1 was read as RGS7-Gao reg inconclusive, RGS8-Gao 142[activator], RGS4-Gao reg 307[activator], Avidin fluor 118, RGS16-Gao 280[activator], Biotin-avidin inactive, RGS8-Gao single inactive, RGS7-Gao confirm 56, RGS16-Gao single 73, RGS4-Gao confirm 72 and RGS19-Gao single 39.
Screening CCCOC(=O)c1ccc(OC(=O)c2ccco2)cc1 returned RGS7-Gao reg inactive, RGS8-Gao inactive, RGS4-Gao reg 176[activator], Avidin fluor inactive, RGS16-Gao inactive, GSH fluor inactive, Biotin-avidin inactive, RGS8-Gao single inactive, RGS7-Gao confirm inactive, RGS16-Gao single inactive, RGS4-Gao confirm inactive and RGS19-Gao single inactive.
`CCOc1ccc(NC(=O)CN(C)S(=O)(=O)c2ccc3c(c2)CCC(=O)N3)cc1` gave RGS7-Gao reg inconclusive, RGS8-Gao inactive, RGS4-Gao reg inactive, Avidin fluor inactive and RGS16-Gao inactive.
`CCOC(=O)c1cc(-c2cccs2)nc2c1c(C)nn2-c1ccccn1` gave RGS7-Gao reg inactive, RGS8-Gao inactive, RGS4-Gao reg inactive, Avidin fluor inactive, RGS16-Gao inactive and GSH fluor inactive.
